In PubChem BioAssay AID1159580 (chemical genetic matrix, 2015):
Screen size: about 5,500 compounds; about 2,000 (36%) were called active. Another 18% or so got no clear call; they are omitted. Rule as the data show it: active = normalized growth mostly below about 0.91 (no sharp cut-off); inconclusive = no clear call, values can overlap the other calls; inactive = mostly above about 0.92. This is one part of the list.

Experiment: chemical genetic growth profiling, strain panel (AID 1159580);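 also: tested at 20 µM; growth read once vehicle control cultures reached saturation at 30 °C; 1 = growth at the plate median or of vehicle wells; lower values mean less growth of the strain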
Conditions: growth OD
[1] = S. cerevisiae deletion strains, locus YAL013W, strain DEP1, hits give low values
[2] = S. cerevisiae deletion strains, locus YBR229C, strain ROT2, hits give low values
[3] = S. cerevisiae deletion strains, locus YDL101C, strain DUN1, hits give low values
[4] = S. cerevisiae deletion strains, locus YDR150W, strain NUM1, hits give low values
[5] = S. cerevisiae deletion strains, locus YEL061C, strain CIN8, hits give low values
[6] = S. cerevisiae deletion strains, locus YGR078C, strain PAC10, hits give low values
[7] = S. cerevisiae deletion strains, locus YHR030C, strain SLT2, hits give low values
[8] = S. cerevisiae deletion strains, locus YHR087W, strain rtc3, hits give low values
[9] = S. cerevisiae deletion strains, locus YJR043C, strain POL32, hits give low values
[10] = S. cerevisiae deletion strains, locus YJR075W, strain HOC1, hits give low values
[11] = S. cerevisiae deletion strains, locus YLR039C, strain RIC1, hits give low values
[12] = S. cerevisiae deletion strains, locus YLR058C, strain SHM2 (second series), hits give low values
[13] = S. cerevisiae deletion strains, locus YLR085C, strain ARP6, hits give low values
[14] = S. cerevisiae deletion strains, locus YLR262C, strain YPT6, hits give low values
[15] = S. cerevisiae deletion strains, locus YML094W, strain GIM5, hits give low values
[16] = S. cerevisiae deletion strains, locus YMR219W, strain ESC1, hits give low values
[17] = S. cerevisiae deletion strains, locus YMR263W, strain SAP30, hits give low values
[18] = S. cerevisiae deletion strains, locus YNL153C, strain GIM3, hits give low values
[19] = S. cerevisiae deletion strains, locus YNL298W, strain CLA4 (second series), hits give low values
[20] = S. cerevisiae deletion strains, locus YNL322C, strain KRE1, hits give low values
[21] = S. cerevisiae deletion strains, locus YNR030W, strain Alg12, hits give low values
[22] = S. cerevisiae deletion strains, locus YPL055C, strain LGE1, hits give low values
[23] = S. cerevisiae deletion strains, locus YPL241C, strain CIN2, hits give low values
[24] = S. cerevisiae deletion strains, locus YPR135W, strain CTF4, hits give low values
[25] = S. cerevisiae deletion strains, locus YAR019C, strain CDC15, hits give low values
[26] = S. cerevisiae deletion strains, locus YBL105C, strain PKC1, hits give low values
[27] = S. cerevisiae deletion strains, locus YBR135W, strain CKS1, hits give low values
[28] = S. cerevisiae deletion strains, locus YBR136W, strain MEC1, hits give low values
[29] = S. cerevisiae deletion strains, locus YBR160W, strain CDC28, hits give low values
[30] = S. cerevisiae deletion strains, locus YDL017W, strain CDC7, hits give low values
[31] = S. cerevisiae deletion strains, locus YDL028C, strain MPS1, hits give low values
[32] = S. cerevisiae deletion strains, locus YDL108W, strain KIN28, hits give low values
[33] = S. cerevisiae deletion strains, locus YDL132W, strain cdc53, hits give low values
[34] = S. cerevisiae deletion strains, locus YDL214C, strain PRR2, hits give low values
[35] = S. cerevisiae deletion strains, locus YDR052C, strain DBF4, hits give low values
[36] = S. cerevisiae deletion strains, locus YDR054C, strain cdc34, hits give low values
[37] = S. cerevisiae deletion strains, locus YDR226W, strain ADK1, hits give low values
[38] = S. cerevisiae deletion strains, locus YDR477W, strain SNF1, hits give low values
[39] = S. cerevisiae deletion strains, locus YER123W, strain YCK3, hits give low values
[40] = S. cerevisiae deletion strains, locus YER133W, strain GLC7, hits give low values
[41] = S. cerevisiae deletion strains, locus YFL009W, strain cdc4, hits give low values
[42] = S. cerevisiae deletion strains, locus YFL029C, strain CAK1, hits give low values
[43] = S. cerevisiae deletion strains, locus YFR003C, strain YPI1, hits give low values
[44] = S. cerevisiae deletion strains, locus YFR019W, strain FAB1, hits give low values
[45] = S. cerevisiae deletion strains, locus YFR028C, strain CDC14, hits give low values
[46] = S. cerevisiae deletion strains, locus YGR040W, strain KSS1, hits give low values
[47] = S. cerevisiae deletion strains, locus YGR052W, strain FMP48, hits give low values
[48] = S. cerevisiae deletion strains, locus YGR092W, strain DBF2, hits give low values
[49] = S. cerevisiae deletion strains, locus YHR079C, strain IRE1, hits give low values
[50] = S. cerevisiae deletion strains, locus YHR082C, strain KSP1, hits give low values
[51] = S. cerevisiae deletion strains, locus YHR205W, strain SCH9, hits give low values
[52] = S. cerevisiae deletion strains, locus YIL147C, strain SLN1, hits give low values
[53] = S. cerevisiae deletion strains, locus YJL095W, strain BCK1, hits give low values
[54] = S. cerevisiae deletion strains, locus YJL128C, strain PBS2, hits give low values
[55] = S. cerevisiae deletion strains, locus YJL157C, strain FAR1, hits give low values
[56] = S. cerevisiae deletion strains, locus YJR016C, strain ILV3, hits give low values
[57] = S. cerevisiae deletion strains, locus YJR066W, strain TOR1 (second series), hits give low values
[58] = S. cerevisiae deletion strains, locus YJR066W, strain TOR1, hits give low values
[59] = S. cerevisiae deletion strains, locus YKL048C, strain ELM1, hits give low values
[60] = S. cerevisiae deletion strains, locus YKL067W, strain YNK1, hits give low values
[61] = S. cerevisiae deletion strains, locus YKL101W, strain HSL1, hits give low values
[62] = S. cerevisiae deletion strains, locus YKL193C, strain SDS22, hits give low values
[63] = S. cerevisiae deletion strains, locus YKL203C, strain TOR2, hits give low values
[64] = S. cerevisiae deletion strains, locus YLR113W, strain HOG1, hits give low values
[65] = S. cerevisiae deletion strains, locus YLR133W, strain CKI1, hits give low values
[66] = S. cerevisiae deletion strains, locus YLR403W, strain SFP1, hits give low values
[67] = S. cerevisiae deletion strains, locus YML070W, strain DAK1, hits give low values
[68] = S. cerevisiae deletion strains, locus YMR001C, strain CDC5, hits give low values
[69] = S. cerevisiae deletion strains, locus YMR205C, strain PFK2 (second series), hits give low values
[70] = S. cerevisiae deletion strains, locus YMR277W, strain FCP1, hits give low values
[71] = S. cerevisiae deletion strains, locus YNL006W, strain LST8, hits give low values
[72] = S. cerevisiae deletion strains, locus YNL020C, strain ARK1, hits give low values
[73] = S. cerevisiae deletion strains, locus YNL161W, strain CBK1, hits give low values
[74] = S. cerevisiae deletion strains, locus YNL183C, strain NPR1, hits give low values
[75] = S. cerevisiae deletion strains, locus YNL207W, strain RIO2, hits give low values
[76] = S. cerevisiae deletion strains, locus YNL222W, strain SSU72, hits give low values
[77] = S. cerevisiae deletion strains, locus YNL307C, strain MCK1 (second series), hits give low values
[78] = S. cerevisiae deletion strains, locus YOL078W, strain AVO1, hits give low values
[79] = S. cerevisiae deletion strains, locus YOL136C, strain PFK27, hits give low values
[80] = S. cerevisiae deletion strains, locus YOR061W, strain CKA2, hits give low values
[81] = S. cerevisiae deletion strains, locus YOR119C, strain RIO1, hits give low values
[82] = S. cerevisiae deletion strains, locus YOR231W, strain MKK1, hits give low values
[83] = S. cerevisiae deletion strains, locus YOR329C, strain SCD5, hits give low values
[84] = S. cerevisiae deletion strains, locus YPL031C, strain PHO85, hits give low values
[85] = S. cerevisiae deletion strains, locus YPL153C, strain RAD53, hits give low values
[86] = S. cerevisiae deletion strains, locus YPL204W, strain HRR25, hits give low values
[87] = S. cerevisiae deletion strains, locus YPL209C, strain IPL1, hits give low values
[88] = S. cerevisiae deletion strains, locus YPL256C, strain CLN2, hits give low values
[89] = S. cerevisiae deletion strains, locus YPR025C, strain CCL1, hits give low values
[90] = S. cerevisiae deletion strains, locus YPR106W, strain ISR1, hits give low values
[91] = S. cerevisiae deletion strains, locus YPR111W, strain DBF20, hits give low values
[92] = S. cerevisiae deletion strains, strain NNK1, hits give low values
[93] = S. cerevisiae deletion strains, strain TSCII, hits give low values

Measured: normalized growth

Cc1onc(-c2c(Cl)cccc2Cl)c1C(=O)OCC(F)(F)F
inactive: [1] 1.01 | [2] 1.01 | S. cerevisiae deletion strains, locus YCL061C, strain MRC1, hits give low values 1.02 | [3] 0.984 | [4] 0.982 | [5] 1 | [6] 0.99 | [7] 1.05 | [8] 0.986 | [9] 0.99 | [10] 1 | S. cerevisiae deletion strains, locus YKL190W, strain CNB1, hits give low values 1 | [11] 0.955 | [12] 1.01 | [13] 0.971 | [14] 0.942 | [15] 1.01 | [16] 0.997 | [17] 1 | [18] 1.02 | [19] 1.02 | [20] 1 | [21] 0.985 | [22] 1.01 | [23] 1.04 | [24] 0.989

Cc1onc(-c2c(Cl)cccc2Cl)c1C(=O)Oc1ccc(Cl)c(Cl)c1
inactive: [1] 1.01 | [2] 0.995 | [3] 0.996 | [4] 1.01 | [5] 1.01 | [6] 1.03 | [7] 1.21 | [8] 1.06 | [9] 0.998 | [10] 0.99 | [11] 1.19 | [12] 0.986 | [13] 0.991 | [14] 1.16 | [15] 0.998 | [16] 0.992 | [17] 1.01 | S. cerevisiae deletion strains, locus YNL128W, strain TEP1, hits give low values 1 | [18] 1.03 | [19] 1.01 | [20] 1.01 | [21] 0.987 | S. cerevisiae deletion strains, locus YOL006C, strain TOP1, hits give low values 1.07 | [22] 1 | [23] 0.973 | [24] 1.14 | S. cerevisiae strains, strain wild type, hits give low values 1.01

CCCCCCCCCCCC(=O)NOC(=O)c1c(-c2c(Cl)cccc2Cl)noc1C
inactive: [25] 0.984 | [26] 0.986 | [27] 0.984 | [28] 0.985 | [29] 0.998 | [30] 0.986 | [31] 0.988 | [3] 0.999 | [32] 0.982 | [33] 0.986 | [34] 0.948 | [35] 0.997 | [36] 0.988 | [37] 0.981 | [38] 0.818 | [39] 0.656 | [40] 0.779 | [41] 0.99 | [42] 0.989 | [43] 0.984 | [44] 0.874 | [45] 0.996 | [46] 0.838 | [47] 0.641 | [48] 0.586 | [50] 0.9 | [51] 0.586 | [52] 0.984 | [54] 1 | [55] 0.909 | [56] 0.984 | [58] 0.583 | [59] 0.995 | [60] 0.944 | [61] 0.961 | [62] 0.979 | [65] 0.905 | [67] 0.692 | [68] 0.982 | [69] 0.935 | [70] 0.977 | [71] 0.992 | [72] 0.915 | [73] 0.992 | [75] 0.966 | [76] 0.988 | [77] 0.69 | [78] 0.98 | [79] 0.867 | [80] 0.886 | [82] 0.689 | [83] 0.991 | [84] 0.795 | [87] 0.991 | [89] 0.993 | [90] 1 | [91] 1.01 | [92] 0.996 | [93] 0.991
active: [7] 0.139 | [49] 0.139 | [53] 0.117 | [57] 0.451 | [63] 0.66 | [64] 0.415 | [66] 0.553 | [74] 0.571 | [81] 0.578 | [85] 0.533 | [86] 0.63 | [88] 0.697

Cc1onc(-c2c(F)cccc2Cl)c1C(=O)NNc1cc(Cl)cc(Cl)c1
inactive: [25] 0.987 | [26] 0.984 | [27] 0.987 | [28] 0.985 | [29] 0.976 | [30] 0.989 | [31] 0.986 | [3] 0.987 | [32] 0.976 | [33] 0.989 | [34] 0.902 | [35] 0.99 | [36] 0.982 | [37] 0.991 | [38] 0.931 | [39] 0.864 | [40] 0.937 | [41] 0.979 | [42] 0.977 | [43] 0.987 | [44] 0.908 | [45] 0.976 | [46] 0.894 | [47] 0.951 | [48] 0.937 | [7] 0.962 | [49] 0.939 | [50] 0.964 | [51] 0.89 | [52] 0.989 | [53] 0.942 | [54] 0.956 | [55] 0.916 | [56] 0.988 | [57] 0.883 | [58] 0.984 | [59] 0.878 | [60] 0.927 | [61] 0.894 | [62] 0.98 | [63] 0.992 | [65] 0.906 | [66] 0.901 | [67] 0.89 | [68] 0.98 | [69] 0.936 | [70] 0.983 | [71] 0.984 | [72] 0.914 | [73] 0.979 | [74] 0.935 | [75] 0.987 | [76] 0.988 | [77] 0.879 | [78] 0.978 | [79] 0.884 | [80] 0.908 | [81] 0.972 | [82] 0.889 | [83] 0.984 | [84] 0.936 | [85] 0.928 | [86] 0.918 | [87] 0.979 | [89] 0.98 | [90] 0.956 | [91] 0.955 | [92] 0.955 | [93] 0.986
active: [64] 0.798 | [88] 0.839
